According to PubChem BioAssay AID1851 (National Center for Advancing Translational Sciences (NCATS), 2009):
Several values for one entry are separate records, joined by “and”; a condition that tells them apart may be missing. Identical values can stand only once. Screen size: about 16,000 compounds; about 5,700 (36%) were called active. Roughly 24% stayed inconclusive and do not appear here. The call rests on the fitted dose curve; in most records, active means well fitted curve in the direction sought with a large enough effect; inconclusive means small, poorly fitted or top-dose-only effect, or effect the other way; inactive means no such curve, though single readings can be large or run the other way. The list shows a part of the results.

Biological target: Cytochrome P450 1A2 (Homo sapiens) (UniProt P05177)
Sequence (P05177 whole entry, looked up): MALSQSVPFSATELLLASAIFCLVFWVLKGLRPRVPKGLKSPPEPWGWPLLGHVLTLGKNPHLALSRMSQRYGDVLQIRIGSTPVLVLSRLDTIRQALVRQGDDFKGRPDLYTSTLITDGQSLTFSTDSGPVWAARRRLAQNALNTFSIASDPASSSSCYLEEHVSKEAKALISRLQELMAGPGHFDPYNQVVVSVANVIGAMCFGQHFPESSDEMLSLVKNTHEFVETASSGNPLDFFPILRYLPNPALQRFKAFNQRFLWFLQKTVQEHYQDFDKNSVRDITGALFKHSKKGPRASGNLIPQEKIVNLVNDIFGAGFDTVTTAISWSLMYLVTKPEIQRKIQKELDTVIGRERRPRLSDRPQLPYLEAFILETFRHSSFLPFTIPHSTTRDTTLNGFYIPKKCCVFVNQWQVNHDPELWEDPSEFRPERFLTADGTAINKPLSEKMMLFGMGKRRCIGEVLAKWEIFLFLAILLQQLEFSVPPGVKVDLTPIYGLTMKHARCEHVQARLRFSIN
Assay: Cytochrome panel assay with activity outcomes
Conditions: recombinant CYP, pro-luciferin dealkylation, luminescence, p450-cyp1a2; series mostly up to 57.1 µM
On the % scale 0 is the no-effect control and ±100 the full control effect.

AC50, active:
COc1cc(N=c2ssnc2Cl)cc(OC)c1OC 3.16 µM, NC(N)=NN=Cc1c(Cl)cccc1Cl 7.94 µM and 3.98 µM, O=C1Nc2ccccc2Nc2ncccc21 2.24 µM, O=C(Nc1cccc(-c2nc3ccccc3s2)c1)c1ccc2c(c1)OCO2 2 µM, CC1CCCN(C/C=C/c2ccccc2[N+](=O)[O-])C1 (centres undefined) 14.1 µM, Cc1ccc(C(=O)N/N=C\c2cccn2C)cn1 12.6 µM, CN=C(N)/N=C(\N)Nc1cc2ccccc2c2ccccc12 0.251 µM, C#CCOC(=O)NC(/C=C/CCCC)c1ccccc1 (centres undefined) 15.8 µM, O=c1cc(-c2ccccc2)[nH]c2nc(Cl)ccc12 0.398 µM, Cn1nccc1C(=O)Nc1ccc(Cl)cc1 4.47 µM, COC(=O)c1ccc(Oc2nc(N(C)C)nc(N3CCOCC3)n2)cc1 3.55 µM, N#Cc1c(-c2ccccc2)no[n+]1[O-] 0.398 µM, CCCCCCN1Cc2ccccc2C1 12.6 µM, COc1cccc(-n2ccnc2SCC(=O)Nc2nccs2)c1 1.26 µM, CSc1nnc(-c2ccc(Cl)cc2Cl)o1 2.51 µM, O=C(Nc1ccccc1)OCc1cc(-c2ccc(Cl)cc2)on1 0.562 µM, O=c1c2ccccc2nc2n1CCc1c-2[nH]c2ccccc12 0.316 µM, CC(=O)N1N=C(c2cccc([N+](=O)[O-])c2)OC1c1ccccc1Cl (centres undefined) 14.1 µM, Fc1cccc(/C=N\N=C/c2cccc(F)c2)c1 0.2 µM, CS(=O)(=O)Nc1cccc(-c2cncnc2NCc2cccs2)c1 15.8 µM, O=C(CSc1ccccn1)Nc1nc2ccc(Br)cc2s1 2.51 µM, CC(C)n1nnnc1-c1cc(Cl)cc(Cl)c1 8.91 µM, COc1ccc(-c2cc(C(=O)NCc3cccnc3)no2)cc1OC 20 µM, Cc1ccc(Cc2cnc(NC(=O)c3cccs3)s2)cc1 1.41 µM, CO[C@@]12C[C@@H](COC(=O)c3cncc(Br)c3)CN(C)[C@H]1Cc1cn(C)c3cccc2c13 5.01 µM, CCCC[C@@H]1C[C@H]1C(NC(=O)c1ccco1)c1ccccc1 (some centres undefined) 2 µM, CC(=O)NCCNc1nc(-c2cccc(NS(C)(=O)=O)c2)nc2ccccc12 15.8 µM, CCn1c2ccccc2c2cnc(N=CN(C)C)c(C#N)c21 1.41 µM, O=c1c(-c2cccc(Cl)c2)nc2cncnc2n1Cc1ccccc1Cl 2 µM

AC50, inactive:
O=C1CC(N2CCOCC2)C(=O)N1c1cccc(Cl)c1 (centres undefined), CSc1ccccc1N1CCN(C(=O)Nc2ccc3c(c2)NC(=O)CO3)CC1, COC(=O)N/N=C\C=C\c1ccc2c(c1)OCO2, O=C(N/N=C/C=C/c1ccc([N+](=O)[O-])cc1)c1cccs1, C=CCN1CCc2cc(O)c(O)cc2[C@H](c2ccccc2)C1, COc1ccc(Sc2ccc(NC(=O)c3ccccc3Cl)cc2C#N)cc1, C[C@H]1NC(=O)NC1=O, CCOC(=O)C1=C(C)Nc2ncnn2C1c1cccnc1 (centres undefined), CC12CCC(C(=O)Nc3ncc([N+](=O)[O-])s3)(OC1=O)C2(C)C (centres undefined), Cc1cc(C)cc(N(C(=O)C2CCCC2)C2C=CS(=O)(=O)C2)c1 (centres undefined), CC(=O)N(CC(O)CN(C(C)=O)c1c(I)c(C(=O)NC[C@@H](O)CO)c(I)c(C(=O)NC[C@@H](O)CO)c1I)c1c(I)c(C(=O)NC[C@@H](O)CO)c(I)c(C(=O)NC[C@@H](O)CO)c1I, NC(=O)NC(=O)CSc1nnc(-c2ccco2)n1Cc1ccccc1, CCO/C(C)=N/n1c2nc3ccccc3nc2c2c(=O)n(CC(C)C)c(C)nc21, O=C(Nc1cccc(F)c1)N1CCC2(CC1)CCN(C(=O)c1cnccn1)CC2, Cn1cccc1C(=O)N1CCC2(CC1)CCN(c1ncccn1)CC2, CCc1cccc(C)c1NC(=O)CSc1nc2ccc(N3C(=O)c4ccccc4C3=O)cc2s1, CN[C@]1(C)[C@H]2CC[C@@H](C2)C1(C)C, Cc1ccc(S(=O)(=O)N[C@H](C(=O)N2CCC(C(=O)NCC(=O)O)CC2)C(C)C)cc1, c1ccc2c(CC3=NCCN3)cccc2c1, CCn1c2ccccc2c2cc(N=C3SC(CC(=O)Nc4ccccc4OC)C(=O)N3C)ccc21 (centres undefined), CC(C)CC(=O)Nc1sc2c(c1C#N)CC(C)(C)NC2(C)C, Nc1nnc(C(c2ccccc2)c2ccccc2)s1, COc1cccc(C(CC(=O)Nc2cccc3ccccc23)NC(=O)c2ccccc2)c1 (centres undefined), Cc1ncc([N+](=O)[O-])n1CC(C)O (centres undefined), CC(C)NC(=O)N1CCCC2(CCN(C(=O)c3ccncc3)CC2)C1, Cc1c(NC(=O)CSc2nnnn2C)c(=O)n(-c2ccccc2)n1C, Cc1ccc(NC(=O)C2CCN(S(C)(=O)=O)CC2)cc1, COC(=O)[C@@]1(Cc2ccc(OC)cc2)[C@H]2c3cc(C(=O)N4CCCC4)n(CCn4cc([N+](=O)[O-])nc4C)c3C[C@H]2CN1C(=O)c1ccccc1

activity, negative = inhibition, inactive:
O=CN1CCN(C[C@H](O)CN2CCCCC2)CC1 -17.6% [at 2.29 µM], CC(C)(N)CO[C@H]1C[C@H]2CC[C@@]1(C)C2(C)C -8.25% [at 11.4 µM], CC1(C)OC[C@@H]2O[C@H](n3cnc4c(N)nc(Cl)nc43)[C@@H](OS(C)(=O)=O)[C@@H]2O1 -14.5% [at 2.29 µM], CC[C@@H](c1ccccc1)n1c(=O)n2n(c1=O)[C@H]1[C@H](O)[C@H]3O[C@@H]3/C(=N/OC/C=C(\C)CCC=C(C)C)[C@@H]1CC2 -18.9% [at 11.4 µM], C[N+](C)(C)c1ccc([C@H](N)C(=O)O)cc1 -19.7% [at 11.4 µM], O=c1n(-c2ccccc2)c(=O)n2n1CC[C@H]1/C(=N\OC[C@@H](O)COCc3ccco3)[C@H]3O[C@@H]3[C@@H](O)[C@@H]12 -3.26% [at 11.4 µM] and -7.74% [at 11.4 µM], COc1ccc(O[C@H]2C=C[C@@H](c3ccccc3)O[C@H]2COC(=O)CC/C(C)=N\O[C@@H](C)c2cn([C@H](CO)Cc3ccccc3)nn2)cc1 -0.286% [at 11.4 µM] and -5.55% [at 11.4 µM]
